Compounds with a hit are over-represented: about 3% of the library has one in this group of screens.
p53null 32C tox: p53 null cell cytotoxicity, permissive temperature. hit rate 0.62% among 55,000. H1299-neo p53 null cells, ATP luminescence, 24 h, 32C. Potency, µM (doses to about 46.1 µM), usual class: cytotoxic; further: nearly all actives have a fitted effect of over 55% in size
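H1299-neo (p53-null) cells, 600/well, were pre-incubated overnight at 37C, then exposed to compounds at up to 46 uM for 24 hr at 32C. Viability was measured as ATP content by luminescence, and AC50 values came from Hill fits.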
mTORC1 inh: reduces mTORC1 signaling in Tsc2 and p53 null MEF cells | AID 493208 | hit rate 0.78% among 44,000 | Potency, µM (titrated, usually from 38.3 µM), most hits filed as inhibitors | Tsc2-/- p53-/- MEF, phospho-rpS6 immunofluorescence/PI, 24 h; further: nearly all actives have a fitted effect of over 50% in size
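Tsc2-/-, p53-/- MEFs (empty-vector stable line) in DMEM + 10% FBS were treated with compounds 24 h at 37 degree Celsius, fixed, and immunostained for phospho-rpS6 (Alexa-488) with propidium iodide counterstain. Laser-scanning cytometry gave % positive cells, normalized against 7.5 nM rapamycin and DMSO.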
PMP22 txn prim: PMP22 gene transcription modulation; S16 Pmp22-F2sN Schwann cells, FLuc/NLuc coincidence luminescence, 24 h; Potency, µM (series often up to 57.5 µM), usual class: inhibitors; hit rate 2% among 43,000; active means clear falling dose curves in both reporters; inconclusive means both reporters move, but less clearly or upward; inactive means either reporter flat; the % is the NLuc reporter signal
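S16(c9) Schwann cells with FLuc/NLuc coincidence reporter in the Pmp22 3' UTR; compounds pin-transferred, 24 h at 37C. Dual-luciferase read: FLuc first, then NLuc after Stop&Glo, each 10 min at room temperature.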
S16 viability: toxic to S16 Pmp22-F2sN Schwann cells; S16 Pmp22-F2sN Schwann cells viability, CellTiter-Glo, 24 h; Potency, µM (doses to about 57.5 µM), hits mostly cytotoxic; hit rate 0.48% among 43,000; AID 1508642; further: nearly all actives have a fitted effect of over 65% in size
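S16 Schwann cells carrying the Pmp22-F2sN reporter, seeded in 1536-well format, were exposed to library compounds for 24 h at 37C. Viability was read as CellTiter-Glo luminescence after 15 min at room temperature.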
p53null 39C tox: kills p53 null cells at the nonpermissive temperature. H1299 p53-null (neo) cells, 39C, ATPlite viability, 24 h. hit rate 0.97% among 55,000. Potency, µM (top dose mostly 46.1 µM), actives largely listed as cytotoxic; further: nearly all actives have a fitted effect of over 50% in size
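H1299 lung cancer cells, p53-null (H1299-neo) or expressing p53 A138V (H1299-p53A138V), were plated overnight at 37C, then exposed to compounds at up to 46 uM for 24 hr at 39C. Viability was read by ATP-based luminescence.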
SKOV3 invasion: blocks SKOV3ip1 adhesion and invasion in omental model. SKOV3ip1-GFP adhesion/invasion on 3D omental model, fluorescence. Potency, µM (titrated, usually from 45.8 µM), most hits filed as inhibitors. hit rate 0.1% among 46,000; further: nearly all actives have a fitted effect of over 65% in size
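Adhesion/invasion was scored as fixed GFP-labeled SKOV3ip1 cell counts (488/509 nm), normalized to DMSO and tomatine controls. Cancer cells in serum-free medium, with four compound doses (0.36-46 umol/L), sat 2 hr at RT then 16 hr at 37 C on a 48 hr fibroblast/mesothelial/ECM culture.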
NLuc saturating: counter-screen for PMP22 expression modulators: NanoLuc inhibition, saturating substrate; shares compounds with PMP22 txn prim; Secreted NLuc enzyme (filtered S16 cell medium), Nano-Glo luminescence; Potency, µM (highest dose often 57.5 µM), actives largely listed as inhibitors; hit rate 4% among 690
NLuc Km counter: inhibits NanoLuc under Km conditions, PMP22 counter-screen | secreted NLuc enzyme, coelenterazine luminescence, Km conditions | AID 1508639 | hit rate 5% among 690 | shares compounds with PMP22 txn prim | Potency, µM (highest dose often 57.5 µM), usual class: inhibitors
FLuc ctr PMP22: counter-screen for PMP22 expression modulators: firefly luciferase inhibition; shares compounds with PMP22 txn prim; purified P. pyralis FLuc, luminescence, 10 min; Potency, µM (titrated, usually from 57.5 µM), actives largely listed as inhibitors; 690 tested, under 10 active; AID 1508640
Target sequence (P08659 whole entry, looked up): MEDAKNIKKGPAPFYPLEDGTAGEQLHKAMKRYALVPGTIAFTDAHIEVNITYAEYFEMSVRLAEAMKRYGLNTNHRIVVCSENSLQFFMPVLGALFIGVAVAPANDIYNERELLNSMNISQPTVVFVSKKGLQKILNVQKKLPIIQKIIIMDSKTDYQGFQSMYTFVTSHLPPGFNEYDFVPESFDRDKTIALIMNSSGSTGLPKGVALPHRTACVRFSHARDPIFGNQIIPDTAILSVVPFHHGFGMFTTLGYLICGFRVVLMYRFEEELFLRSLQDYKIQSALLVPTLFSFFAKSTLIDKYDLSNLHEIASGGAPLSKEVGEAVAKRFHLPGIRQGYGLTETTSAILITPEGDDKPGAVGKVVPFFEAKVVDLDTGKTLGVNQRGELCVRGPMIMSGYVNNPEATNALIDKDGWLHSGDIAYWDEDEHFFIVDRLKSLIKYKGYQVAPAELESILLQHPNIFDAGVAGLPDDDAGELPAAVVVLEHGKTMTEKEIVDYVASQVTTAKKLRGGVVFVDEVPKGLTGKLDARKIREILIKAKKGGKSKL
S16 viab conf: confirmation of cytotoxicity in S16 Pmp22-F2sN Schwann cells (luciferase reporters placed in the Pmp22 gene) | hit rate 7% among 690 | shares compounds with PMP22 txn prim | S16 Schwann cells viability, CellTiter-Glo ATP luminescence, 24 h | AID 1508641 | Potency, µM (top dose mostly 57.5 µM), hits mostly cytotoxic
PMP22 txn conf: PMP22 transcription modulation, confirmatory; shares compounds with PMP22 txn prim; AID 1508646; Potency, µM (doses to about 57.5 µM), most hits filed as inhibitors; hit rate 22% among 690; S16 Schwann cells Pmp22-F2sN, dual luciferase, 24 h; active means clear falling dose curves in both reporters; inconclusive means both reporters move, but less clearly or upward; inactive means either reporter flat; the % is the FLuc reporter signal
Of the large screens only hits and unclear results are named; the others gave an inactive call (follow-up assays come after a bar, where shown). Unless noted, the call rests on the fitted dose curve; in most records, active means well fitted curve in the direction sought with a large enough effect; inconclusive means small, poorly fitted or top-dose-only effect, or another doubt; inactive means no such curve, though single readings can be large; an effect the other way counts as inactive or inconclusive.

O=C(CSc1c2c(nc3ccc(Cl)cc13)CCCC2)N1CCN(c2ccc(Cl)cc2)CC1	PMP22 txn prim inconclusive
Cc1ccccc1CNC(=O)C(=O)NCC(c1cccs1)S(=O)(=O)c1ccc(Cl)cc1 (centres undefined)	PMP22 txn prim 15µM | NLuc saturating inactive | NLuc Km counter inactive | FLuc ctr PMP22 inactive | S16 viab conf inactive | PMP22 txn conf inactive
CCOc1ccc(CNC(=O)CSc2c3c(nc4cc(Cl)ccc24)CCCC3)cc1	PMP22 txn prim inconclusive, S16 viability inconclusive
CCOC(=O)c1ccc(NC(=O)CSc2cc(-c3ccccc3)nc(C)n2)cc1	none
Cn1nnnc1SCCNCc1ccccc1OCc1ccccc1F	p53null 32C tox inconclusive, PMP22 txn prim inconclusive
CCOCCCn1c(=N)c(C(=O)NC(C)c2ccccc2)cc2c(=O)n3cccc(C)c3nc21 (centres undefined)	mTORC1 inh inconclusive, PMP22 txn prim 15µM, S16 viability inconclusive | NLuc saturating inactive | NLuc Km counter inactive | FLuc ctr PMP22 inactive | S16 viab conf inactive | PMP22 txn conf inconclusive
CCC1=C[C@@H]2CN(C1)Cc1c([nH]c3ccccc13)[C@@](C(=O)OC)(c1cc3c(cc1OC)N(C)[C@@H]1[C@@](O)(C(=O)OC)[C@H](OC(C)=O)[C@]4(CC)C=CCN5CC[C@]31[C@@H]54)C2	none (no result: p53null 32C tox, mTORC1 inh, PMP22 txn prim, S16 viability, p53null 39C tox)
Cc1ccc(Cn2c(=O)n(Cc3ccccc3)c(=O)c3c(C)c(C)sc32)cc1	none
COc1ccc(-n2c(C)c([N+](=O)[O-])c3ccc(O)cc32)cc1	none (no result: p53null 32C tox, mTORC1 inh, PMP22 txn prim, S16 viability, p53null 39C tox)
CCN(C(=O)CSc1nc(-c2ccccc2)no1)c1cccc(C)c1	PMP22 txn prim 13µM | NLuc saturating 19µM | NLuc Km counter 4.8µM | FLuc ctr PMP22 inactive | S16 viab conf inconclusive | PMP22 txn conf inactive
CCOC(=O)c1ccc(NC(=O)Cc2ccc(-n3c(CC)nc4cccnc43)cc2)cc1	PMP22 txn prim inconclusive | NLuc saturating inactive | NLuc Km counter inconclusive | FLuc ctr PMP22 inactive | S16 viab conf inconclusive | PMP22 txn conf inactive
COc1ccc(NC(=O)CCNS(=O)(=O)c2ccc3c(c2)CCN3C(=O)C2CC2)cc1Cl	PMP22 txn prim 14µM | NLuc saturating inconclusive | NLuc Km counter inconclusive | FLuc ctr PMP22 inactive | S16 viab conf inactive | PMP22 txn conf inactive
COc1ccc(-c2noc(CSc3nnc(-c4ccncc4)n3-c3ccc(C)c(C)c3)n2)cc1	PMP22 txn prim 13µM, p53null 39C tox inconclusive | NLuc saturating inconclusive | NLuc Km counter inconclusive | FLuc ctr PMP22 inactive | S16 viab conf inconclusive | PMP22 txn conf inconclusive
CCc1nnc(SCC(=O)N(C)c2ccccc2)c2cc3sccc3n12	PMP22 txn prim 13µM, S16 viability inconclusive | NLuc saturating inconclusive | NLuc Km counter inconclusive | FLuc ctr PMP22 inactive | S16 viab conf inactive | PMP22 txn conf inconclusive
COc1cc2ncnc(Nc3ccc(F)c(Cl)c3)c2cc1NC(=O)C=CCN1CCCCC1	none (no result: p53null 32C tox, mTORC1 inh, PMP22 txn prim, S16 viability, p53null 39C tox)
CC(=O)c1ccc(NC(=O)c2nc3ccccc3nc2N2CCCCC2)cc1	S16 viability inconclusive

Screening results: PubChem BioAssay, National Center for Advancing Translational Sciences (NCATS)
